Measurements reported in PMC11062922 (Nature Chemical Biology, 2023).
Read-outs that look alike come from different tables or passages of the source.

Assays:
Design in all cases: species or system human, MV4-11 + K-562 + COLO205 + SK-N-BE2 + OVCAR-8
[1] = test system: AKT2; details: read-out: apparent Kd, n = 1
[2] = test system: CDC42; details: read-out: apparent Kd; compound concentrations: 100 nM and 1000 nM (sheet 'Samples'), CATDS: 0.22290293584535001; n = 1
[3] = test system: DCTPP1; details: read-out: apparent Kd; compound concentrations: 100 nM and 1000 nM (sheet 'Samples'), CATDS: 0.21946869965493901; n = 1
[4] = test system: T1, DJA1; details: read-out: apparent Kd; compound concentrations: 100 nM and 1000 nM (sheet 'Samples'), CATDS: 0.217792726025238; n = 1
T1 construct: gene DNAJA1

[5] = test system: IRAK4; details: read-out: apparent Kd; compound concentrations: 100 nM and 1000 nM (sheet 'Samples'), CATDS: 0.188463756574588; n = 1
[6] = test system: AGK; details: read-out: apparent Kd; compound concentrations: 100 nM and 1000 nM (sheet 'Samples'), CATDS: 0.48685778986675599; n = 1
[7] = test system: TP53RK; details: read-out: apparent Kd, n = 1
[8] = test system: AKT1; details: read-out: apparent Kd, n = 1
[9] = test system: HCK; details: read-out: apparent Kd; compound concentrations:100 nM and 1000 nM (sheet 'Samples'); n = 1
[10] = test system: MAP2K2; details: read-out: apparent Kd; compound concentrations:100 nM and 1000 nM (sheet 'Samples'); n = 1
[11] = test system: NQO1; details: read-out: apparent Kd; compound concentrations:100 nM and 1000 nM (sheet 'Samples'); n = 1
[12] = test system: RET; details: read-out: apparent Kd; compound concentrations:100 nM and 1000 nM (sheet 'Samples'); n = 1
[13] = test system: YES1; details: read-out: apparent Kd; compound concentrations:100 nM and 1000 nM (sheet 'Samples'); n = 1
[14] = test system: BMPR1A; details: read-out: apparent Kd; compound concentrations: 100 nM and 1000 nM (sheet 'Samples'), CATDS: 0.16431444601058101; n = 1
[15] = test system: CAMK4; details: read-out: apparent Kd; compound concentrations: 100 nM and 1000 nM (sheet 'Samples'), CATDS: 0.11933253309467701; n = 1
[16] = test system: EGFR; details: read-out: apparent Kd; compound concentrations: 100 nM and 1000 nM (sheet 'Samples'), CATDS: 0.109679225268286; n = 1
[17] = test system: ILK; details: read-out: apparent Kd; compound concentrations: 100 nM and 1000 nM (sheet 'Samples'), CATDS: 0.116106966266716; n = 1
[18] = test system: OPA1; details: read-out: apparent Kd; compound concentrations: 100 nM and 1000 nM (sheet 'Samples'), CATDS: 0.52668483019397605; n = 1
[19] = test system: PIK3C3; details: read-out: apparent Kd; compound concentrations: 100 nM and 1000 nM (sheet 'Samples'), CATDS: 0.14677884590005799; n = 1
[20] = test system: AGPS; details: read-out: apparent Kd; compound concentrations: 100 nM and 1000 nM (sheet 'Samples'), CATDS: 7.5383402334255403E-2; n = 1
[21] = test system: CDK9; details: read-out: apparent Kd; compound concentrations: 100 nM and 1000 nM (sheet 'Samples'), CATDS: 8.3924043652499697E-2; n = 1
[22] = test system: CDKL5; details: read-out: apparent Kd; compound concentrations: 100 nM and 1000 nM (sheet 'Samples'), CATDS: 0.33786107354204697; n = 1
[23] = test system: CSNK1A1; details: read-out: apparent Kd; compound concentrations: 100 nM and 1000 nM (sheet 'Samples'), CATDS: 8.0672688589635194E-2; n = 1
[24] = test system: CSNK1D; details: read-out: apparent Kd; compound concentrations: 100 nM and 1000 nM (sheet 'Samples'), CATDS: 0.220619974671908; n = 1
[25] = test system: CSNK1E; details: read-out: apparent Kd; compound concentrations: 100 nM and 1000 nM (sheet 'Samples'), CATDS: 0.1850261885326; n = 1
[26] = test system: RAB14; details: read-out: apparent Kd; compound concentrations: 100 nM and 1000 nM (sheet 'Samples'), CATDS: 7.5249376612815694E-2; n = 1
[27] = test system: RIOK2; details: read-out: apparent Kd; compound concentrations: 100 nM and 1000 nM (sheet 'Samples'), CATDS: 0.19530203573374799; n = 1
[28] = test system: STK26; details: read-out: apparent Kd; compound concentrations: 100 nM and 1000 nM (sheet 'Samples'), CATDS: 8.25311561999897E-2; n = 1
[29] = test system: ADRBK1; details: read-out: apparent Kd; compound concentrations: 100 nM and 1000 nM (sheet 'Samples'), CATDS: 7.1088636568514996E-2; n = 1
[30] = test system: FLT3; details: read-out: apparent Kd; compound concentrations: 100 nM and 1000 nM (sheet 'Samples'), CATDS: 0.11498835622255001; n = 1
[31] = test system: FRK; details: read-out: apparent Kd; compound concentrations: 100 nM and 1000 nM (sheet 'Samples'), CATDS: 9.2307505689948E-2; n = 1
[32] = test system: MAP2K5; details: read-out: apparent Kd; compound concentrations: 100 nM and 1000 nM (sheet 'Samples'), CATDS: 0.380124521697633; n = 1
[33] = test system: PDGFRB; details: read-out: apparent Kd; compound concentrations: 100 nM and 1000 nM (sheet 'Samples'), CATDS: 7.8407173450410803E-2; n = 1
[34] = test system: PRKCZ; details: read-out: apparent Kd; compound concentrations: 100 nM and 1000 nM (sheet 'Samples'), CATDS: 7.7148514104913996E-2; n = 1
[35] = test system: PTK6; details: read-out: apparent Kd; compound concentrations: 100 nM and 1000 nM (sheet 'Samples'), CATDS: 7.5013295148623801E-2; n = 1
[36] = test system: RIPK2; details: read-out: apparent Kd; compound concentrations: 100 nM and 1000 nM (sheet 'Samples'), CATDS: 9.6327273582125797E-2; n = 1
[37] = test system: RIPK3; details: read-out: apparent Kd; compound concentrations: 100 nM and 1000 nM (sheet 'Samples'), CATDS: 0.614198823590974; n = 1
[38] = test system: ZAK; details: read-out: apparent Kd; compound concentrations: 100 nM and 1000 nM (sheet 'Samples'), CATDS: 7.8640349215909094E-2; n = 1
[39] = compound concentrations:100 nM and 1000 nM (sheet 'Samples')

O=C1N=C(N[C@H](CO)Cc2ccccc2)S/C1=C\c1ccc2ncccc2c1 [RO4503319-000]
potency estimated from few doses ([1]; compound concentrations: 100 nM and 1000 nM (sheet 'Samples'), CATDS: 0.16502460627676999): 2.47 µM
potency estimated from few doses [2]: 1.29 µM
potency estimated from few doses [3]: 1.33 µM
potency estimated from few doses [4]: 1.35 µM
potency estimated from few doses [5]: 1.81 µM

COC[C@@H](C)N[C@H]1CC[C@H](Nc2cc(-c3cccc(NCC4(C#N)CCOCC4)n3)c(Cl)cn2)CC1 [NVP-2]
potency estimated from few doses [6]: 2.37 µM
potency estimated from few doses ([7]; compound concentrations: 100 nM and 1000 nM (sheet 'Samples'), CATDS: 0.51387141429952199): 2.13 µM

C=CC(=O)Nc1cc(-c2nn(C3CCC(N4CCN(C(C)=O)CC4)CC3)c3ncnc(N)c23)ccc1Oc1ccccc1 (centres unmarked) [TX-85-1]
potency estimated from few doses [8, 39]: 2.28 µM
potency estimated from few doses [1, 39]: 2.25 µM
potency estimated from few doses [9]: 0.799 µM
potency estimated from few doses [10]: 1.55 µM
potency estimated from few doses [11]: 1.48 µM
potency estimated from few doses [12]: 0.712 µM
potency estimated from few doses [7, 39]: 1.62 µM
potency estimated from few doses [13]: 0.918 µM

Cl.O=C(Nc1cccc(-c2nn3ncccc3c2-c2ccnc(Nc3cccnc3)n2)c1)c1c(F)cccc1F [GSK312879A]
potency estimated from few doses ([8]; compound concentrations: 100 nM and 1000 nM (sheet 'Samples'), CATDS: 0.123574579018809): 1.64 µM
potency estimated from few doses [14]: 0.841 µM
potency estimated from few doses [15]: 1.8 µM
potency estimated from few doses [16]: 2.31 µM
potency estimated from few doses [17]: 1.95 µM
potency estimated from few doses [18]: 0.116 µM
potency estimated from few doses [19]: 1.07 µM

c1cnn2ncc(-c3ccnc(NCCCN4CCOCC4)n3)c2c1 [GW683109X]
potency estimated from few doses [20]: 2.08 µM
potency estimated from few doses [21]: 1.29 µM
potency estimated from few doses [22]: 0.0401 µM
potency estimated from few doses [23]: 1.53 µM
potency estimated from few doses [24]: 0.0822 µM
potency estimated from few doses [25]: 0.118 µM
potency estimated from few doses [26]: 2.1 µM
potency estimated from few doses [27]: 0.105 µM
potency estimated from few doses [28]: 1.39 µM

CNC(=O)c1ccc2c(c1)ncn2-c1ccc(CC(=O)OC(C)(C)C)cc1 [GSK840]
potency estimated from few doses [29]: 2.02 µM
potency estimated from few doses [30]: 0.469 µM
potency estimated from few doses [31]: 0.857 µM
potency estimated from few doses [32]: 0.0121 µM
potency estimated from few doses [33]: 1.42 µM
potency estimated from few doses [34]: 1.5 µM
potency estimated from few doses [35]: 1.65 µM
potency estimated from few doses [36]: 0.759 µM
potency estimated from few doses [37]: 0.00467 µM
potency estimated from few doses [38]: 1.4 µM
